Key:
Type in all cases: functional
[1] = test system: Plasmodium falciparum; experiment: GSK_TCMDC: Inhibition of Plasmodium falciparum 3D7 in whole red blood cells, using parasite LDH activity as an index of growth. Test compounds present at 2uM
[2] = test system: Plasmodium falciparum; experiment: GSK_TCMDC: Inhibition of Plasmodium falciparum Dd2 in whole red blood cells, using parasite LDH activity as an index of growth. Test compounds present at 2uM
[3] = test system: HepG2; experiment: GSK_TCMDC: Percent inhibition of human HepG2 cell line. Test compounds present at 10uM.

| SMILES | Inhibition [1] [%] | Inhibition [2] [%] | Inhibition [3] [%] |
| --- | --- | --- | --- |
| Cc1ccc(C2=NNC3(S2)C(=O)N(C)c2ccccc23)cc1 (stereo not given) | 82 | 12 | 36 |
| CN1CCN(CCCNCc2ccc(Nc3nccc(Nc4ccc(Oc5ccccc5)cc4)n3)cc2)CC1 | 100 | 9 | 17 |
| Cc1cc(=O)c(-c2ccc(OCc3ccc(OC(F)(F)F)cc3)cc2)c(C)[nH]1 | 97 | 92 | 3 |
| COc1ccc2nccc([C@@H](O)CN3CCC(c4cc(-c5ccc(Cl)cc5)[nH]n4)CC3)c2n1 | 97 | 56 | 43 |
| CC=Cc1cc(Cc2c[nH]c(=N)[nH]c2=N)cc(CCC)c1OC | 97 | 1 | 16 |
| CN1CCC(NCc2ccc(-c3ccc(S(=O)(=O)NCc4ccccc4)c(F)c3)cc2)CC1.O=C(O)C(F)(F)F | 99 | 89 | 53 |
| CCn1ccc2c(N3CCCS3(=O)=O)cc(C(=O)N[C@@H](Cc3ccccc3)[C@H](O)CNC3CCCCC3)cc21 | 97 | 98 | 0 |
| Cn1nc(-c2ccc(NC(=O)Nc3cc(C(F)(F)F)ccc3F)cc2)c2cnc(NCCc3c[nH]cn3)nc21.O=C(O)C(F)(F)F | 99 | 56 | 15 |
| CC1(CCN2CCC(c3c[nH]c4cnccc34)CC2)CCCc2c(Br)cccc2C1=O.Cl (stereo not given) | 100 | 66 | 14 |
| Cc1c[nH]c2cc(/C=C/C(=O)NC3CCC(CCN4CCc5ccc(C#N)cc5CC4)CC3)ccc12.Cl (stereo not given) | 95 | 59 | 0 |
